From PubChem BioAssay
Active and inactive are the calls of the source.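 How the source made its calls, unless noted: active means fluorescence slope after compound addition differing from the mean of all screened samples at 99.7% confidence, in either direction; inactive means the rest.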 Where a SMILES comes first, the peptide text is derived from it. The star is where a group is joined. Boc = CC(C)(C)OC(=O)*

Tests used:
[1] = inhibitors of TNFa-induced NFkB p65 translocation, primary screen, imaging, HUVEC, MLSMR starter and 10KST1 sets (AID 438;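 active means inhibition above 20% together with a positive visual image hit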;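 further: compound added about 3h40 before a 20 min TNFalpha stimulation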;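 on inhibition: signal is the nuclear over cytoplasmic p65 intensity ratio per well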); details: HUVEC TNFa-induced p65 nuclear translocation; cell count: measured here: nuclei count (cytotoxicity indicator), at 2.08 µM; inhibition: at 2 µM, stronger effect = higher value, 0% TNFa-plus-vehicle, 100% no-TNFa wells
[2] = reduction of polyQ htt aggregates in cells – imaging, exon1htt(103Q)mCFP cells, high-content imaging, primary screen (AID 483;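 active means visual image review flags a hit and inhibition of aggregation exceeds 20%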;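 further: compound exposure lasted 3 days before fixation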;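 on nuclei count: percent of the per-plate median nuclei count of sample wells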); details: exon1htt(103Q)mCFP cell line, aggregate imaging, at 2 µM; inhibition of aggregation: stronger effect = higher value; nuclei count: measured here: cell count, toxicity
[3] = endothelial E-selectin expression blockers – imaging, HUVEC, immunofluorescence, MLSMR starter and 10KST1 sets, primary screen (AID 487;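 active means visually confirmed hit in the image check and inhibition above 20%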;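 on inhibition: signal is fraction of cell area covered by stained E-selectin grains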;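 on nuclei count: 100% = median nuclei count of all wells on the same plate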); details: HUVEC TNFalpha-induced E-selectin immunofluorescence imaging, at 2 µM; inhibition: stronger effect = higher value; nuclei count: measured here: cell number, toxicity
[4] = molecular target: Voltage-gated potassium channel subunit beta-2 (Rattus norvegicus) (UniProt P62483); test: inhibitors of rat Kvbeta2 reductase activity – biochemical, NADPH fluorescence, primary screen (AID 622;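 active means fluorescence slope higher than the sample average by over 3 SD, cut at about -0.22 in these data, passing the limit was not always enough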;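 further: slope of raw intensity against log time taken from 70 to 1610 s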); details: recombinant KvBeta, 4-cyanobenzaldehyde reduction, at 10 µM, stronger effect = higher value
[5] = molecular target: Voltage-gated potassium channel subunit beta-2 (Rattus norvegicus) (UniProt P62483); test: enhancers of rat Kvbeta2 NADPH turnover – biochemical, NADPH fluorescence, primary screen (AID 623;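 active means NADPH fluorescence slope more negative than the mean of all samples by about 3 SD, 99.7% confidence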;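 further: fluorescence intensity change per second fitted from 20 to 320 s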); details: Recombinant KvBeta, NADPH fluorescence decrease slope, 10 min; at 10 µM; stronger effect = lower value
[6] = molecular target: Alpha-2C adrenergic receptor (Homo sapiens) (UniProt P18825); test: compounds altering alpha2C-coupled GIRK flux – cell-based, HEK293 alpha2C/GIRK1/2, thallium flux, primary screen (AID 624); details: thallium flux BTC fluorescence, at 10 µM, actives lie on both sides;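 further: slope of fluorescence ratio to pre-addition baseline per second over 15 to 24 s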
[7] = blockers of RIG-like receptor reporter activation – cell-based, Sendai virus stimulus, luciferase, 10K MLSCN set, TLR/RLR signaling modifier project, primary screen (AID 602276;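 active means inhibition at or above 50% at 10 µM; inactive means inhibition below 50%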;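 further: firefly luciferase from ISG56 promoter only with Renilla not read in this screen; 0% = Sendai virus plus DMSO and 100% = medium plus DMSO without virus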); details: HEK293 RL24 IRF3 luciferase reporter, at 10 µM, stronger effect = higher value
[8] = TLR3 IRF3 reporter activation blockers – cell-based, poly I:C stimulus, luciferase, 10K MLSCN set, primary screen (AID 602277;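 active means inhibition of the reporter signal at or above 50%; inactive means inhibition below 50%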); details: HEK293-TLR3 RL24 IRF3 luciferase reporter, at 10 µM, stronger effect = higher value

Voltage-gated potassium channel subunit beta-2 (Rattus norvegicus), sequence (P62483 whole entry, looked up): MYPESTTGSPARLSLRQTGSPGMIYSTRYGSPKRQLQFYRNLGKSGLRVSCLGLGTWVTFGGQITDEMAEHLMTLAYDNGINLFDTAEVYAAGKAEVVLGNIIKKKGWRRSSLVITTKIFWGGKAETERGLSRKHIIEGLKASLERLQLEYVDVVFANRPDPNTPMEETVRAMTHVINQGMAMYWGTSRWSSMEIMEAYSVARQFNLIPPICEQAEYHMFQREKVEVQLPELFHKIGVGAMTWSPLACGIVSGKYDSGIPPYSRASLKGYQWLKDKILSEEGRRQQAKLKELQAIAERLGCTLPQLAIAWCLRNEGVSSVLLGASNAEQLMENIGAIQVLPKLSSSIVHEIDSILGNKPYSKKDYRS
Alpha-2C adrenergic receptor (Homo sapiens), sequence (P18825 whole entry, looked up): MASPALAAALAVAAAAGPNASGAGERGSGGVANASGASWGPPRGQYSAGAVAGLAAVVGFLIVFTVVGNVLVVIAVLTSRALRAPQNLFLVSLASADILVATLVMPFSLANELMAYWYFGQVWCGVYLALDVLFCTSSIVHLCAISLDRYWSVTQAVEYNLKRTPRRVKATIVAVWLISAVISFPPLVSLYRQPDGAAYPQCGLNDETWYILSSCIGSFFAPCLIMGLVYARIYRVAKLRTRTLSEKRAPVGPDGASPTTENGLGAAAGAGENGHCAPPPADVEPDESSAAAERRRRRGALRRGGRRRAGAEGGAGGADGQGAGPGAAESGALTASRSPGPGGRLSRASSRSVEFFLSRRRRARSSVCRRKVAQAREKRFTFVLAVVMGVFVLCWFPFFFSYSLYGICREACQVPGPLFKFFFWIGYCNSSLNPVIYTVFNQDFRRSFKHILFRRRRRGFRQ

| Structure (SMILES) | cell count [1] | inhibition [1] | inhibition of aggregation [2] | nuclei count [2] [%] | inhibition [3] | nuclei count [3] [%] | fluorescence slope [4] | NADPH fluorescence slope [5] | slope [6] | inhibition [7] | inhibition [8] |
| --- | --- | --- | --- | --- | --- | --- | --- | --- | --- | --- | --- |
| CCn1ncc(Cl)c1C(=O)Nc1ccncc1 | 587 | -6.1% (inactive) | -21.9% (inactive) | 56.2 | -41% (inactive) | 101 | -0.577 (inactive) | -5.6e-05 (inactive) | 0.00342 (inactive) | 3.99% (inactive) | -1.03% (inactive) |
| CCOc1ccc(NC(=O)CC2NCCNC2=O)cc1 (centres undefined) | 738 | -10.9% (inactive) | -1.6% (inactive) | 126 | -39.4% (inactive) | 99.2 | -0.302 (inactive) | -7e-05 (inactive) | 0.00573 (inactive) | 9.27% (inactive) | 13.9% (inactive) |
| CC(C)CC(NC(=O)OC(C)(C)C)C(=O)NC(C(=O)N1CCCC1C(N)=O)C(C)C (stereo not drawn) (Boc-Leu-Val-Pro-NH2; configuration not given here) | 662 | 8.7% (inactive) | -4% (inactive) | 100 | 62.5% (inactive) | 89.1 | -0.485 (inactive) | -2.7e-05 (inactive) | 0.00542 (inactive) | 4.38% (inactive) | 20.6% (inactive) |
| CCOC(=O)N1CCN(C(=O)COc2ccc(S(=O)(=O)NC3CCCCC3)cc2C)CC1 | 536 | 9.7% (inactive) | -14.2% (inactive) | 105 | -31.8% (inactive) | 93.5 | -0.644 (inactive) | -4.2e-05 (inactive) | 0.00446 (inactive) | 3.18% (inactive) | -12.8% (inactive) |
| Cc1ccccc1C1CC(c2ccccc2)Nc2ncnn21 (centres undefined) | 561 | 0% (inactive) | -26.3% (inactive) | 92.1 | -47% (inactive) | 108 | -0.528 (inactive) | -1.4e-06 (inactive) | 0.00646 (inactive) | 3.07% (inactive) | 15.7% (inactive) |
| FC(F)Oc1ccc(-c2csc(Cc3nnc4n3CCCCC4)n2)cc1 | 578 | -3.5% (inactive) | -9% (inactive) | 113 | 84.7% (active) | 83.2 | -0.535 (inactive) | 7.5e-06 (inactive) | 0.00442 (inactive) | -0.365% (inactive) | -11.8% (inactive) |
| CC(C)Cn1c(N)c(C(=O)NCCN2CCOCC2)c2nc3ccccc3nc21 | 440 | -2.8% (inactive) | -15.6% (inactive) | 101 | -37.1% (inactive) | 81.3 | -0.0147 (inactive) | -9e-06 (inactive) | 0.00559 (inactive) | 19.1% (inactive) | 19.8% (inactive) |
| CCOC(=O)C1CN(S(=O)(=O)c2ccc(C)cc2)CCN1S(=O)(=O)c1ccc(C)cc1 (centres undefined) | 339 | 3.3% (inactive) | -36.8% (inactive) | 117 | -114% (inactive) | 122 | -0.591 (inactive) | 3.6e-05 (inactive) | 0.00631 (inactive) | 8.55% (inactive) | 11% (inactive) |
| CCC(=O)Nc1c(C#N)c2nc3ccccc3nc2n1-c1ccccc1C | 311 | -1.9% (inactive) | 11.4% (inactive) | 83.9 | -20.8% (inactive) | 95.9 | -0.0512 (inactive) | 7.8e-06 (inactive) | 0.00349 (inactive) | 12.6% (inactive) | 21.8% (inactive) |
| COC(=O)CN1C(=O)CC(C)(C)S(=O)c2ccccc21 (centres undefined) | 769 | -9.2% (inactive) | 13.9% (inactive) | 82.6 | -44% (inactive) | 98.5 | -0.574 (inactive) | -5.2e-05 (inactive) | 0.00765 (inactive) | 4.76% (inactive) | 22.2% (inactive) |
| Cc1csc(NC(=O)C2CCCO2)n1 (centres undefined) | 725 | -11.4% (inactive) | -7.3% (inactive) | 101 | -133% (inactive) | 134 | -0.494 (inactive) | -5.6e-05 (inactive) | 0.00887 (inactive) | -2.56% (inactive) | 17.7% (inactive) |
| COc1ccc(S(=O)(=O)N2CCN(Cc3ccc(Cl)cc3)CC2)cc1 | 554 | -5.4% (inactive) | 24.4% (inactive) | 61.1 | -97.9% (inactive) | 148 | -0.458 (inactive) | -9.2e-06 (inactive) | 0.00502 (inactive) | 0.485% (inactive) | -1.64% (inactive) |
| CCOC(=O)C1=C(C)N=c2s/c(=C\c3cccn3C)c(=O)n2C1c1cccc(OC)c1OC (centres undefined) | 342 | 4.5% (inactive) | 0.2% (inactive) | 98.8 | -38% (inactive) | 102 | -0.419 (inactive) | -8.6e-05 (inactive) | 0.0038 (inactive) | 15.4% (inactive) | 25.1% (inactive) |
| O=C(COc1ccccc1Cl)NCc1ccco1 | 310 | -13% (inactive) | 7.5% (inactive) | 92.3 | -27.9% (inactive) | 115 | -0.488 (inactive) | -3e-05 (inactive) | 0.00673 (inactive) | -22.9% (inactive) | -43.3% (inactive) |
